# In PubChem BioAssay AID686978 (National Center for Advancing Translational Sciences (NCATS), 2013):
# Several values for one entry are separate records, joined by “and”; a condition that tells them apart may be missing. Equal values may be shown once. Among all 420,000 compounds or so, about 64,000 (15%) were called active. Roughly 27% stayed inconclusive and do not appear here. This is one part of a sample in which actives are shown more often than they occur. Calls follow the shape of the dose curve; as a rule, active = well fitted inhibition curve with a large enough effect; inconclusive = small, poorly fitted or top-dose-only effect; inactive = flat fitted curve, though single readings scatter.
# Experiment: qHTS for Inhibitors of human tyrosyl-DNA phosphodiesterase 1 (TDP1): qHTS in cells in absence of CPT; also: nearly all actives have a fitted effect of over 55% in size
# Conditions: DT40 Tdp1-/- hTDP1 cells, no CPT, ATP luminescence, 48 h; series mostly up to 46.2 µM; activity change, negative = growth inhibition: at the top concentration
# From the text: Human tyrosyl-DNA phosphodiesterase 1 (TDP1) is a novel repair gene, and we propose to use it as a new target for anticancer drug development. TDP1 is not an essential protein, but under treatment with topoisomerase I poison (camptothecin: CPT), TDP1 works as a critical factor for cell survival. To directly identify novel TDP1 inhibitors active in a cellular environment, we have knocked-out the Tdp1 gene in chicken DT40 cells (Tdp1-/-) and generated a complemented counterpart cells that contains a stable transfection of the human TDP1 gene (Tdp1-/-;hTDP1 cells). For the primary screen, Tdp1-/-;hTDP1 cells will be exposed to small molecules in the presence or absence of CPT, and their growth kinetics will be evaluated after 48 hours by measuring ATP activity. […] The hit compounds will then be evaluated in the presence or absence of CPT using Tdp1-/- cells. […] In tertiary assays, biochemical gel-based assays will be used to assess whether the hit compounds specifically target TDP1.
# To this end, we have screened this cell line against the MLSMR in two primary screens. In one screen we add CPT and in the other we screen in the absence of CPT; this AID represents the screen where CPT was absent.
# NIH Chemical Genomics Center [NCGC]
# NIH Molecular Libraries Probe Centers Network [MLPCN]
# Assay Submitter (PI): Yves Pommier, NCI
# DT40-hTDP1 cells without 20 nM Camptothecin (add 20 microL of DMSO in 1 L of cell culture medium) were dispensed at 400 cells/5microL/well in tissue culture treated 1536-well white wall/solid bottom assay plates (Greiner Bio-One North America, NC, U.S.A.) using a Multidrop Combi 8 channel dispenser (Thermo Fisher, Waltham, MA, USA). 23 nL compounds and controls were transferred using the pin tool (Kalypsys, San Diego, CA, USA) to the assay plates. The assay plates were then incubated at 37 masculineC for a minimum 48 hr. Three microL of Cell Titer Glo solution was added to the plates and incubated at RT in dark for 30 min. Luminescence was read using ViewLux (Perkin Elmer) with 1 sec exposure slow speed, high gain and 2x binning.
# % is scaled to controls: 0 for no effect and ±100 for the full control effect; potency is read from the fitted curve at half-maximal effect.
SMILES,Potency,"activity change, negative = growth inhibition"
CC[C@]1(O)C(=O)OCc2c1cc1n(c2=O)Cc2cc3ccccc3nc2-1,0.0211 µM (active),
COc1cc2c(cc1OC)[C@@H]1C(=O)c3ccc(O)c(CC=C(C)C)c3OC1CO2 (some centres undefined),,-17.4% (inactive)
CCOC(=O)CC(SP1(=S)OCC2(CCCCO2)C(C2CCCCO2)O1)C(=O)OCC (centres undefined),,-23.8% (inactive)
Cc1ccc(-n2c(-c3ccc([N+](=O)[O-])cc3)nc3ccccc3c2=O)cc1,8.2 µM (active),
COC(=O)C1=C(c2cc3ccccc3s2)C[C@@H]2CC[C@H]1N2C(=O)NCCO,,-0.15% (inactive)
C/C=C/CC1(CC)C(=O)NC(=S)NC1=O,,-15.3% (inactive)
CN(C)P(=S)(Nc1ccccc1)C(Cl)(Cl)Cl (centres undefined),,-28.9% (inactive)
O=C(/C=C/c1cccs1)c1cc(Cl)ccc1OC(=O)N1CCOCC1,16.4 µM (active),
COc1ccc(-c2nn(CCC#N)cc2C(=O)Nc2ccc(C(C)=O)cc2)cc1,,5.46% (inactive)
CCOc1cccc(=NC2CCCCC2)c2c(C)[nH]c(C)c12,5.8 µM (active),
COc1ccccc1N=Nc1c(O)[nH]c(=S)[nH]c1=O,inactive,
Cc1cc(N2C(=O)C3CCCN3C2c2ccc(Cl)c(Cl)c2)no1 (centres undefined),,6.03% (inactive)
COC12CC[C@@]3(C[C@@H]1C(C)(O)C(C)(C)C)[C@H]1Cc4ccc(O)c5c4[C@@]3(CCN1CC1CC1)[C@H]2O5 (some centres undefined),24.1 µM (active),
ClCCN(CCCl)c1ccc(C=Nc2ccc(/C=C/c3ccnc4ccccc34)cc2)cc1,11.2 µM (active),
C=CCN(CC=C)C(=O)Nc1ccc(OCC)cc1,,-15.1% (inactive)
CCOC(=O)C(O)(c1ccc(N=Cc2ccccc2O)c(C)c1)C(F)(F)F (centres undefined),,26.3% (inactive)
NS(=O)(=O)c1ccc(CCNC(=O)c2ccc(Cl)c(S(=O)(=O)N3CCCCCC3)c2)cc1,23.1 µM (active),
COC1=CC=C2[C@H]3Cc4ccc(OC)c5c4[C@@]2(CCN3C)C1O5 (some centres undefined),,-16.4% (inactive)
C=CCn1c(O)c(/C=N/N2CCOCC2)c(=O)[nH]c1=S,,3.41% (inactive)
CC[N+](C)(CC)CCC[n+]1c(-c2ccccc2)c2cc(N)ccc2c2ccc(N)cc21,2.58 µM (active),
COc1c(O)ccc2c1-c1c3c(cc4c1C(C2)N(C)CC4)OCO3 (centres undefined),,-13% (inactive)
Cc1ccc([C@H]2C[C@H](O)[C@@H](n3cc(COC(=O)c4ccccc4)nn3)CN2CC2CCCCC2)cc1,20.6 µM (active),
COC([CH2][Hg])CNC(=O)c1ccccc1OCC(=O)O (centres undefined),1.68 µM (active),
COC(=O)C(c1ccccc1)N1CCCCCC1 (centres undefined),,-0.202% (inactive)

SMILES,Potency,"activity change, negative = growth inhibition"
O=c1[nH]c(=S)[nH]c(O)c1/C=C1\C=Nc2ccccc21,9.2 µM (active),
O=C1C2(Cl)C3(Cl)C4(Cl)C(Cl)(Cl)C5(Cl)C3(Cl)C1(Cl)C5(Cl)C24Cl (centres undefined),16.4 µM (active),
COC(=O)C1=C(c2c(C)noc2C)C[C@@H]2CC[C@H]1N2C(=O)NCc1ccc2c(c1)OCO2,,-20.5% (inactive)
Cn1c(O)c(C=NCCCC(=O)O)c(=O)n(C)c1=O,,1.24% (inactive)
O=C(Nc1cccc(F)c1)N1CC[C@@]2(CCCN(C(=O)Oc3ccccc3)C2)C1,,-69.5% (inactive)
CCN1c2nc3c(C)cccn3c(=O)c2CC2(C(=O)N(C)C(=O)N(C)C2=O)C1C (centres undefined),,-4.11% (inactive)
O=C(Nc1cccc(OC(=O)N2CCCCC2)c1)N1CCOCC1,5.8 µM (active),
COc1ccc(NC(=O)c2cn(CCC#N)nc2-c2ccc([N+](=O)[O-])cc2)cc1,,2.67% (inactive)
CC(=O)c1c(O)c(C)c(O)c(Cc2c(O)c3c(c(C(=O)/C=C\c4ccccc4)c2O)OC(C)(C)C=C3)c1O,13.3 µM (active),
OC[C@@H]1CN(Cc2ccncc2)C[C@H](n2cnc3c(N4CCN(c5ccccc5)CC4)ncnc32)O1,2.91 µM (active),
CN1C2CC3CC1C(O3)C2O (centres undefined),,1.96% (inactive)
C[C@]12CC[C@H](O)CC1=C([N+](=O)[O-])CC1C2CC[C@@]2(C)C1CC[C@@H]2O (some centres undefined),,-26.1% (inactive)
COc1ccc(CNC(=O)c2cc3c(-c4ccccc4F)nn(C)c3s2)c(OC)c1,6.51 µM (active),
CN(C)C(=O)NC(O)C(Cl)(Cl)Cl (centres undefined),,0.9% (inactive)
CCc1ccc(N(CC)C(=O)CCn2cnc3onc(-c4ccc(F)cc4)c3c2=O)cc1,13 µM (active),
CN(C)CC1Oc2ccccc2OC1(O)c1ccccc1 (centres undefined),2.06 µM (active),
COC(=O)C1=C(c2ccccc2)C[C@@H]2CC[C@H]1N2C(=O)NCc1ccco1,,-23.1% (inactive)
CCOC(=O)C(O)(c1ccc(N)c(OC)c1)C(F)(F)F (centres undefined),,-3.69% (inactive)
CC(CC(C#N)(c1ccccc1)c1ccccc1)N1CCCCC1 (centres undefined),,-3.92% (inactive)
CN1CCN(/N=C/c2c[nH]c3ccccc23)CC1,,2.07% (inactive)
CCOC(=O)C1(c2ccccc2)CCN(CC(O)c2ccc(NC(C)=O)cc2)CC1 (centres undefined),,-18.1% (inactive)
Clc1cccc(Cl)c1Cl,,11.4% (inactive)
CCOC(=O)c1c(C)c(C(=O)N2CCC3(CC2)OCCO3)c(C)n1CC,,4.35% (inactive)
C[C@@H]1C[C@@H]2O[C@H]2/C=C\C=C\C(=O)Cc2c(Cl)c(O)cc(O)c2C(=O)O1,0.164 µM (active),

SMILES,Potency,"activity change, negative = growth inhibition"
CCC1(c2ccccc2)C(=O)NC(=O)N(C)C1=O (centres undefined),,-2.29% (inactive)
CCOP(=S)(OCC)C(O)CCCCCn1c(=O)c(F)cn(C2CCCO2)c1=O (centres undefined),,-6.96% (inactive)
O=C(CSC1c2ccccc2-c2ccccc21)N/N=C/c1ccccc1,,-16.6% (inactive)
COc1ccccc1OC(=O)c1ccc(C)c(S(=O)(=O)N2CCOCC2)c1,,-10.1% (inactive)
CCCCC/C=C\C/C=C\C/C=C\C/C=C\CCCCCC(=O)NCCO,,-2.9% [at 4.12 µM] (inactive)
O=C1NC(=O)C(Cc2ccccc2)C(=O)N1,,5.35% (inactive)
O=C1CC(=O)N(Cc2ccccc2)C(=O)N1CCCCCCN1C(=O)CC(=O)N(Cc2ccccc2)C1=O,,2.08% (inactive)
O=[N+]([O-])c1cnc2ccc3ccccc3c2c1,,-17.9% (inactive)
O=C(O)c1cc[c]([Sb](=[O])([OH])[OH])cc1[N+](=O)[O-],,1.08% (inactive)
C#C[C@]1(O)CC[C@H]2[C@@H]3CCC4=C/C(=N/O)CC[C@@H]4[C@H]3CC[C@@]21CC,21.1 µM (active),
COc1ccc2cc1Oc1ccc(cc1)C[C@H]1c3cc(c(OC)cc3CCN1C)Oc1c(O)c(OC)cc3c1[C@H](C2)N(C)CC3,8.2 µM (active),
COc1ccccc1C(=O)N[C@@H]1c2ccccc2C2(CCN(Cc3nc(C(C)C)cs3)CC2)[C@H]1O,1.64 µM (active),
Cc1cccc(OP(=O)(Oc2cccc(C)c2)OC(c2ccccc2)C(F)(F)F)c1 (centres undefined),16.4 µM (active),
O=Cc1cn(Cc2ccc(F)cc2Cl)c2ccccc12,18.4 µM (active),
CCOCCc1c(O)[nH]c(=S)[nH]c1=O,,-9.37% (inactive)
O=C(N/N=C/c1c(O)n(C2CC2)c(=S)[nH]c1=O)c1ccccc1,,2.47% (inactive)
CCNc1nc2[nH]c(=O)c3c(c2s1)OC(N)=C(C#N)C3c1cccs1 (centres undefined),,-27.5% (inactive)
COC(=O)C1=C(c2ccc(F)cc2F)C[C@@H]2CC[C@H]1N2C(=O)NC1CC1,,-26.6% (inactive)
CCOC(=O)[C@]12Cc3cc(OC)ccc3[C@H]1N(C(C)C)C(=O)c1ccccc12,6.51 µM (active),
C=CCSSCC=C,,2.53% (inactive)
c1ccc2sc(N3CCNCC3)nc2c1,,-0.512% (inactive)
CC1=CC(=O)C2=C(C)C[C@H](O)[C@H]3[C@H](C)C(=O)O[C@@H]3C12 (some centres undefined),inactive,
COc1cc(-n2c(=S)[nH]c3ccc(C)cc3c2=O)c(Cl)cc1Cl,18.4 µM (active),
COc1cc(C2c3cc4c(cc3C(O)C3COC(=O)C23)OCO4)cc(OC)c1OC (centres undefined),28.2 nM (active) and 73.1 nM (active),

SMILES,Potency,"activity change, negative = growth inhibition"
CN(C)C(=O)Oc1cc(=O)n2c3c(cccc13)CCC2,,-22.8% (inactive)
O=C(c1cc(S(=O)(=O)N2CCOCC2)ccc1F)N1CCC2(CC1)OCCO2,,-19.4% (inactive)
COc1ccc(C2Oc3c(I)c(OC)cc(OC)c3CC2O)cc1OC (centres undefined),,-14.9% (inactive)
CN(Cc1cccc2ncccc12)C(=O)c1cnn(-c2nccc(-c3ccccc3F)n2)c1C1CC1,3.66 µM (active),
CC=C(C)C(=O)OC1CCN2CC=C(COC(=O)C(O)(C(C)OC)C(C)(C)O)C12 (centres undefined),,1.67% (inactive)
CCOP(=O)(OCC)C(NC(=O)NC)C(N)=O (centres undefined),,20.8% (inactive)
O=C(COc1ccccc1Cl)Nc1ccc2nc(SCC(=O)N3CCCC3)sc2c1,16.4 µM (active),
Cc1cc(-c2ccc(N)c(C)c2)ccc1N,inactive,
COP(=O)(OC)C(NC(=O)c1ccc(C)cc1)C(Cl)(Cl)Cl (centres undefined),,4.88% (inactive)
CN(C)C(=O)Oc1ccc(NC(=O)N2CCOCC2)cc1,,15.6% (inactive)
CCN(CC)CCOC(=O)c1cc2cc(COC)ccc2o1,,2.59% (inactive)
CC[N+]1(CCOC(=O)C(O)(c2ccccc2)c2ccccc2)CCCCC1,,-6.5% (inactive)
O=C(NCC(c1cccnc1)N1CCN(c2ccccc2)CC1)Oc1ccccc1 (centres undefined),,-19.5% (inactive)
CCCOC(=O)C1C2c3ccccc3C(c3ccccc32)C1C(=O)O (centres undefined),,-12.7% (inactive)
CCN1C[C@]2(COC)C(O)C[C@H](OC)[C@@]34C5C[C@]6(O)C(OC)C(O)[C@](OC(C)=O)(C5C6OC(=O)c5ccccc5)C(C(OC)C23)C14 (some centres undefined),,2.58% (inactive)
COc1ccc(NC(=O)N2CCC3(CC2)OCCO3)c(OC)c1,,7.95% (inactive)
O=C1NC(=O)N(CCc2ccc(F)cc2)C(=O)/C1=C/C=C/c1ccccc1,6.51 µM (active),
COC(=O)C1=C(c2ccc(C(C)=O)cc2)C[C@@H]2CC[C@H]1N2C(=O)NCCNC(C)=O,,13.1% (inactive)
O=C(Nc1ccc(Cl)cc1C(=O)c1ccccc1)c1cc(Cl)cc(Cl)c1,,-8.13% (inactive)
COc1ccc(CNCCc2ccc3c(c2)OCO3)c(OC)c1OC,,-22.3% (inactive)
O=C(Cc1ccc(Cl)cc1)NCCN1CCN(C(=O)Cc2ccc(Cl)cc2)CC1,,-19.8% (inactive)
CN(C)S(=O)(=O)c1cc(C(=O)N2CCC(C(=O)O)(c3ccccc3)CC2)ccc1Cl,,-3.11% (inactive)
